Bioassay records (PubChem)
Sm TGR block = blocks Schistosoma mansoni thioredoxin glutathione reductase. Q962Y6. Potency, µM (doses to about 114 µM), inactives show at the highest dose activity change, negative = inhibition, usual class: inhibitors. actives 3% (n = 360,000). AID 485364. purified TGR, DTNB reduction, TNB absorbance 405 nm; note: nearly all actives have a fitted effect of over 60% in size
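Kinetic colorimetric format: TGR-catalysed, NADPH-driven DTNB reduction monitored via TNB absorbance. Enzyme dispensed at 20 nM; compound exposure 15 min at room temperature before reaction start.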
RE007 growth inh = less growth of the S. pombe RE007 Vpr strain. S. pombe RE007 Vpr strain, BacTiter-Glo ATP luminescence, 24 h. Potency, µM (titrated, usually from 92.2 µM), for the others: top-dose activity change, negative = less growth, actives largely listed as inhibitors. actives 0.21% (n = 360,000); active = well fitted falling curve with a large enough effect; inconclusive = small, poorly fitted or top-dose-only effect; inactive = no such curve, though single readings can be large or run the other way; note: nearly all actives have a fitted effect of over 50% in size
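Fission yeast RE007 carrying one integrated HIV-1 vpr copy, seeded at OD 0.01 in PMG+AL medium with 23 nL pinned compound. Grown 24 h at 30 degrees; viability read by BacTiter-Glo luminescence after 5 min.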
AmpC inh no detg = AmpC beta-lactamase inhibition without detergent; Potency, µM (doses to about 57.1 µM), inactives show top-dose activity change, negative = inhibition, actives largely listed as inhibitors; actives 0.52% (n = 330,000); AmpC nitrocefin hydrolysis, absorbance 480 nm, 0.0001% Triton; P00811;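 note: plate controls were no compound for no effect and no enzyme for full effect; nearly all actives have a fitted effect of over 20% in size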
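20 mM phosphate pH 7.0 + 0.01% (detergent screen) or 0.0001% Triton X-100; 5.3 nM AmpC reagent; cpd preinc 15 min RT; nitrocefin (800 uM stock) to start; A480 q20 s × 4 min; Activity was normalised to no-enzyme and no-compound control wells.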
AmpC detergent = blocks E. coli AmpC beta-lactamase in detergent assay; AmpC hydrolysis of nitrocefin, absorbance 480 nm, 0.01% Triton; Potency, µM (series often up to 114 µM), inactives show at the highest dose activity change, negative = inhibition, actives largely listed as inhibitors; actives 0.041% (n = 370,000); AID 485294;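 note: 0% = no-compound wells and -100% = no-enzyme wells; nearly all actives have a fitted effect of over 25% in size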
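AmpC (5.3 nM in the dispensed reagent) in 20 mM phosphate pH 7.0 with 0.01% (detergent screen) or 0.0001% Triton X-100 was preincubated with compounds for 15 min at room temperature. Nitrocefin was then added from an 800 uM solution, and hydrolysis was followed at 480 nm.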
Giardia FBPA inh = Giardia lamblia aldolase inhibition | A8B2U2 | purified Giardia FBPA | Potency, µM (titrated, usually from 59.6 µM), without a hit: at the top dose activity, negative = inhibition, most hits filed as inhibitors | actives 0.71% (n = 290,000); note: nearly all actives have a fitted effect of over 55% in size
Target sequence (A8B2U2 whole entry, looked up): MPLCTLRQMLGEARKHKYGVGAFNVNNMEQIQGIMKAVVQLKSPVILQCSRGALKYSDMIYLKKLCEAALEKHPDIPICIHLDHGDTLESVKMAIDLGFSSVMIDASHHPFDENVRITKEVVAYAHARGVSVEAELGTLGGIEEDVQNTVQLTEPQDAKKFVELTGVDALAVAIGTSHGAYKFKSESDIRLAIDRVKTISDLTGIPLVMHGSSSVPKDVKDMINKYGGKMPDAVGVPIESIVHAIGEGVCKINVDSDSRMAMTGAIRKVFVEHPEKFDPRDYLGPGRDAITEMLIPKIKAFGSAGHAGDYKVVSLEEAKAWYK
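Giardia FBPA (40 nM reagent) was preincubated 10 min at RT with compound (up to 57.5 uM final), then substrate plus GAPDH/TPI/NAD/arsenate coupling system with diaphorase/resazurin was added; resorufin fluorescence (525/598 nm) was read after 20 min.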
* hit, by the source's call; [ ] = another dose, or the depositor's remark. The list is not random: actives were taken first. Their share in the collection is about 3.4%. Unless noted, calls come from the whole dose curve; as a rule, active = well fitted curve in the direction sought with a large enough effect; inconclusive = small, poorly fitted or top-dose-only effect, or another doubt; inactive = no such curve, though single readings can be large; an effect the other way counts as inactive or inconclusive. Unless noted, % is set by controls: 0 for no effect and ±100 for the full control effect; potency is the fitted concentration of half-maximal effect.

How did COc1ccc(S(=O)(=O)N2CCC(C(=O)N(C)Cc3ccc(C)o3)CC2)cc1OC do in these assays?
Sm TGR block: 40µM*; RE007 growth inh: -11%; AmpC inh no detg: 26%; AmpC detergent: -10%

What do the screens show for `CC1CCN(Cc2nc(Cl)c3c4c(sc3n2)CCC4)CC1`?
Sm TGR block: 16µM*; RE007 growth inh: -15%; AmpC inh no detg: -30%; AmpC detergent: 0%; Giardia FBPA inh: 2%

What do the screens show for `FC(F)(F)c1cc(-c2ccco2)nc(NCc2ccccc2)n1`?
Sm TGR block: 18µM*; RE007 growth inh: -12%; AmpC inh no detg: -20%; AmpC detergent: 3%; Giardia FBPA inh: -6%

What do the screens show for `C=CCOc1ccc(Br)cc1/C=N/O`?
Sm TGR block: 0%; RE007 growth inh: -15%; AmpC inh no detg: -30%; AmpC detergent: inconclusive; Giardia FBPA inh: -2%

How did Cc1[nH]c2ccccc2c1/C=N/Nc1ccc(F)cc1F do in these assays?
Sm TGR block: 50µM*; AmpC inh no detg: -28%; AmpC detergent: inconclusive; Giardia FBPA inh: -12%

How did COc1ccc(-n2c(CNC(=O)COc3ccc(Cl)cc3)n[nH]c2=S)cc1 do in these assays?
Sm TGR block: 8%; RE007 growth inh: -10%; AmpC inh no detg: -11%; AmpC detergent: -14%; Giardia FBPA inh: -4%

What do the screens show for `CCOC(=O)/C=C1\CC(C(=O)OCC)Oc2ccccc21` (centres undefined)?
RE007 growth inh: -15%; AmpC inh no detg: -3%; Giardia FBPA inh: -12%[89.2 µM]

What do the screens show for `COc1cccc(C(=O)N2CCC[C@H]2C(=O)N2CCC[C@H]2C(=O)NCc2ccccn2)c1`?
RE007 growth inh: -20%

Results for Cc1cc(Cl)c(S(=O)(=O)Nc2ccon2)cc1OCC(=O)NC1CCCCC1 ?
Sm TGR block: -6%; RE007 growth inh: 13%; AmpC inh no detg: 0.22µM*; AmpC detergent: -1%; Giardia FBPA inh: 5%

What do the screens show for `Cc1ccc(NC(=O)CN2C(=O)N/C(=C/c3ccco3)C2=O)cc1`?
Sm TGR block: 50µM*; RE007 growth inh: -11%; AmpC inh no detg: inconclusive; AmpC detergent: -22%; Giardia FBPA inh: -24%

Results for CCOC(=O)c1c(N)sc(=S)c2c1CCC2 ?
Sm TGR block: 16µM*; RE007 growth inh: -5%; AmpC inh no detg: -36%; AmpC detergent: -5%; Giardia FBPA inh: inconclusive

Results for C=CCNC(=S)Nc1sc2c(c1C(N)=O)CCCC2 ?
Sm TGR block: 1%; RE007 growth inh: -14%; AmpC inh no detg: -37%; AmpC detergent: -1%; Giardia FBPA inh: inconclusive

What do the screens show for `C#CCSc1nnc(CNS(=O)(=O)c2ccc(Br)cc2)n1C`?
Sm TGR block: 10µM*; RE007 growth inh: -4%; AmpC inh no detg: -17%; AmpC detergent: -9%

How did CCC(NC(=O)CCl)c1ccc(C)cc1 (centres undefined) do in these assays?
Sm TGR block: inconclusive; RE007 growth inh: 17%; AmpC inh no detg: -5%; AmpC detergent: 2%; Giardia FBPA inh: -1%

How did C=CC(C1=CC(=O)C(OC)=C(OC)C1=O)c1ccccc1 (centres undefined) do in these assays?
Giardia FBPA inh: 18µM*

How did CO/N=C(\C(=O)N[C@@H]1C(=O)N2C(C(=O)O)=C(CSc3nc(=O)c(O)nn3C)CSC12)c1csc(N)n1 (some centres undefined) do in these assays?
Giardia FBPA inh: -1%

Results for CC(C)Sc1ncc(Cl)c(C(=O)Nc2nnc(C(C)C)s2)n1 ?
Sm TGR block: 0%; AmpC detergent: 15%
